# Experimental data as given in PMC5540273 (PLoS ONE, 2017).
# Columns and labels:
# Conditions in all cases: concentration: 1 μM, replicates: in singlicate; n = 1
# CDKL5 = system: CDKL5
# CHEK1 = system: CHEK1
# CHEK2 = system: CHEK2
# CIT = system: CIT
# CLK1 = system: CLK1
# CLK2 = system: CLK2
# CLK3 = system: CLK3
# CLK4 = system: CLK4
# CSF1R-autoinhibited = system: CSF1R-autoinhibited
# CSF1R = system: CSF1R
# CSK = system: CSK
# CSNK1A1L = system: CSNK1A1L
# CSNK1A1 = system: CSNK1A1
# CSNK1D = system: CSNK1D
# CSNK1E = system: CSNK1E
# CSNK1G1 = system: CSNK1G1
# CSNK1G2 = system: CSNK1G2
# CSNK1G3 = system: CSNK1G3
# CSNK2A1 = system: CSNK2A1
# CSNK2A2 = system: CSNK2A2
# 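Also: KINOMEscan kinase panel screen.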
Structure (SMILES),%Inh (CDKL5) [%],%Inh (CHEK1) [%],%Inh (CHEK2) [%],%Inh (CIT) [%],%Inh (CLK1) [%],%Inh (CLK2) [%],%Inh (CLK3) [%],%Inh (CLK4) [%],%Inh (CSF1R-autoinhibited) [%],%Inh (CSF1R) [%],%Inh (CSK) [%],%Inh (CSNK1A1L) [%],%Inh (CSNK1A1) [%],%Inh (CSNK1D) [%],%Inh (CSNK1E) [%],%Inh (CSNK1G1) [%],%Inh (CSNK1G2) [%],%Inh (CSNK1G3) [%],%Inh (CSNK2A1) [%],%Inh (CSNK2A2) [%]
Cc1ccc(NC(=O)Nc2ccc(Cl)cc2)cc1-c1ccc(C(=O)Nc2ccncc2)cc1 [GSK1398472],0,19,0,89,32,0,14,42,4,87,0,1,0,6,26,2,7,36,0,0
O=c1cc(N2CCOCC2)nc2n(Cc3ccccc3F)ccn12 [GSK2297428],0,9,0,18,36,0,22,54,7,0,0,0,28,25,33,9,0,28,0,0
CS(=O)(=O)CCNCc1nc(-c2ccc3ncnc(Nc4ccc5c(cnn5Cc5ccccc5)c4)c3c2)cs1.Cl.Cl [GW569716],14,0,57,34,24,0,1,5,39,0,0,0,0,2,21,1,0,3,0,37
CS(=O)(=O)CCNCc1nc(-c2ccc3ncnc(Nc4ccc(OCc5ccccc5)c(Cl)c4)c3c2)cs1.Cl [GW582764],0,100,30,38,22,0,0,6,48,3,0,9,0,10,15,0,0,13,0,0
NS(=O)(=O)c1cccc(N/C=C2\C(=O)Nc3ccc(S(=O)(=O)Cc4c(Cl)cccc4Cl)cc32)c1 [GSK398099],0,6,0,22,43,33,4,0,0,3,0,11,0,12,18,12,0,28,0,19
Nc1ncnc2occ(-c3ccc4c(c3)CCN4C(=O)Cc3cc(F)ccc3F)c12 [GSK2645446],0,0,21,0,27,0,0,0,0,17,0,1,1,0,30,4,0,38,0,11
COc1ccc(Nc2nccc(N3CCC(NC(=O)c4cc5ccccc5s4)C3)n2)cc1 (stereo not shown) [GSK1379738],0,100,0,0,24,7,4,0,0,19,2,2,0,9,34,0,0,17,5,0
CC(C)c1ccc(O)cc1Nc1ccnc2ccc(C(F)(F)F)cc12 [GW482059],0,14,0,25,14,4,0,32,0,0,0,11,0,0,0,0,0,9,7,0
